# Reference: PubChem BioAssay AID1671192 (National Center for Advancing Translational Sciences (NCATS), 2021)
# Results filed as inconclusive are left out. Activity calls are given as the source filed them. Calls come from the whole dose curve; as a rule, active = well fitted curve in the direction sought with a large enough effect; inconclusive = small, poorly fitted or top-dose-only effect, or another doubt; inactive = no such curve, though single readings can be large or run the other way.
# Target: Polyunsaturated fatty acid lipoxygenase ALOX15 (Homo sapiens) (UniProt P16050)
# Assay: Counterscreen qHTS for inhibitors of human arachidonate 12S-lipoxygenase (ALOX12): ALOX15 Assay
# Details: purified ALOX15 enzyme activity; series mostly up to 110 µM
# Procedure, shortened: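 Purified human ALOX15 (15hLO-1) at 40 nM in 25 mM HEPES, 0.01% Triton X-100, pH 7.5, preincubated with compound 15 min at RT. Then 50 uM arachidonic acid for 30 min; hydroperoxide detected by Fe-xylenol orange as the 573/405 nm absorbance ratio.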
# Polyunsaturated fatty acid lipoxygenase ALOX15 (Homo sapiens), sequence (P16050 whole entry, looked up): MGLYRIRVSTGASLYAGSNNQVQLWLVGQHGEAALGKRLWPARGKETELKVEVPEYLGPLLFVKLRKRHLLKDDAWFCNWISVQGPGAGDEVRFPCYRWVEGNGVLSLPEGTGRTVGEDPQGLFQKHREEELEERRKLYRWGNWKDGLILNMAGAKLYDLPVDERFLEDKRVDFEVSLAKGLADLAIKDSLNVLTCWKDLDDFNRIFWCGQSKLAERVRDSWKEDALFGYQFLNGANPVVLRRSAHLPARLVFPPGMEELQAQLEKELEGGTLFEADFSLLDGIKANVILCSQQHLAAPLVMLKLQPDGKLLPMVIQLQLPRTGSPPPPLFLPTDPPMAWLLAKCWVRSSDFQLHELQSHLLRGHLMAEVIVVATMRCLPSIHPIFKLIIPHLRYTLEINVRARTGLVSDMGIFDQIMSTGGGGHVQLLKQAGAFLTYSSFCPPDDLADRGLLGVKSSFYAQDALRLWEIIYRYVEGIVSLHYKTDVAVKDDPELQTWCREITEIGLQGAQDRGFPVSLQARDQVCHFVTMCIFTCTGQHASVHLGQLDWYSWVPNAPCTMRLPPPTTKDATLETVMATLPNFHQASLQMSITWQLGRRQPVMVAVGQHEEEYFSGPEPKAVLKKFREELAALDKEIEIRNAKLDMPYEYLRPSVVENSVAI
row,Structure (SMILES),outcome
1,Cc1cc(C(=O)NCc2ccc(F)cc2)c2c(C3CCCNC3)noc2n1 (stereo not drawn),inactive
2,CC(=O)NCCC(=O)N1Cc2ccccc2CC2(CCCN2CC2CCNC2)C1 (stereo not drawn),inactive
3,O=c1[nH]c(C2CCCN(Cc3ccc(-c4ccccc4)cc3)C2)nc2ccc(F)cc12 (stereo not drawn),inactive
4,COc1ccc(-c2cc(C(=O)NC3CCNCC3)c3c(C4CCCN4)noc3n2)cc1 (stereo not drawn),inactive
5,CC(C)S(=O)(=O)N1CCC(c2nnc3n2CCNC3)CC1,inactive
6,COc1ccc(CNc2ncnc3c2CN(C2CCNC2)C(=O)CN3C)cc1OC (stereo not drawn),inactive
7,C[C@H](C(=O)N1Cc2ccccc2CC2(CCN(C)C2)C1)c1ccccc1 (stereo partly drawn),inactive
8,O=C1NCc2ccccc2CC12CCCN2Cc1ccc(O)cc1O (stereo not drawn),inactive
9,CCOC(=O)N1CCC(NC)CC1,inactive
10,COc1cccc(-c2ccc(CN3C4CCC3CN(C(=O)Nc3ccccc3F)C4)cc2)c1,inactive
11,CN1CC(=O)N(C2CCCNCC2)Cc2c1ncnc2N1CCCCC1 (stereo not drawn),inactive
12,FC(F)(F)c1ccc(CN2CCCC3(CC(c4cccc(C(F)(F)F)c4)=NO3)C2)cc1 (stereo not drawn),inactive
13,Cc1cc(Cl)ccc1NC1CN(C(=O)OC(C)(C)C)C1,inactive
14,CN1CCC(C(=O)N2Cc3ccccc3CC3(CCCN(CC4CCNC4)C3)C2)CC1 (stereo not drawn),inactive
15,CN1CC(=O)N(C2CCCNCC2)Cc2c(NCc3cccc(Cl)c3)ncnc21 (stereo not drawn),inactive
16,CN1CC(=O)N(C2CCCNCC2)Cc2c1ncnc2N1CCN(c2ncccn2)CC1 (stereo not drawn),inactive
17,O=C1NCc2ccccc2CC12CCN(Cc1cc(O)cc(O)c1)C2 (stereo not drawn),inactive
18,COc1ccc(OC2CN(Cc3cccc4ccccc34)C2)cc1,inactive
19,C[S+](=O)([O-])N1Cc2ccccc2CC2(CCCN2CC2CCNCC2)C1 (stereo not drawn),inactive

row,Structure (SMILES),outcome
1,NCc1ccc(-c2ccc(OC(F)(F)F)cc2)cc1,inactive
2,CCN(CC)CC(C)NC (stereo not drawn),inactive
3,O=C(c1ccc2c(c1)OCO2)N1CCCC1c1nnc2n1CCNC2 (stereo not drawn),inactive
4,Cc1cc(C(=O)NC2CCCC2)c2c(C3CCNC3)noc2n1 (stereo not drawn),inactive
5,Cn1nc(C2CCCN2)c2c(C(=O)NCc3ccncc3)cc(C3CC3)nc21 (stereo not drawn),inactive
6,COc1ccc(F)cc1-c1ccccc1C=O,inactive
7,O=C(NC1CCCCC1)N1CCC(c2nnc3n2CCNC3)CC1,inactive
8,CC(C)c1nc2c(c(-c3ccc(Cl)cc3)n1)CCN(Cc1cccc3ccccc13)CC2,inactive
9,CC(CO)Nc1ncnc2c1CN(C1CCCNC1)C(=O)CN2C (stereo not drawn),inactive
10,NCc1ccccc1-c1ccc(O)cc1,inactive
11,CCOc1cccc(CN2CCC3(Cc4ccccc4CNC3=O)C2)c1 (stereo not drawn),inactive
12,N#Cc1ccc(CN2CCC3(CN[S+](=O)([O-])c4cnccc4O3)C2)cc1 (stereo not drawn),inactive
13,O=C(c1ccccc1F)N1CCn2c(nnc2C2CCNCC2)C1,inactive
14,NCc1ccc(-c2cccc(O)c2)cc1,inactive
15,O=C1NCc2ccccc2CC12CCN(Cc1cnc3ccccc3c1)C2 (stereo not drawn),inactive
16,O=S1(=O)CCCN1C1CCN(Cc2cccc3ccccc23)CC1,inactive
17,Cn1nc(C2CCCN2)c2c(C(=O)NCc3cccs3)cc(C3CC3)nc21 (stereo not drawn),inactive
18,O=C1NC2(Cc3ccccc31)CN(C(=O)c1cccc3c1OC(F)(F)O3)C2,inactive
19,COc1cccc(N2C(=O)NC(=NC3CCCCC3)C23CCCN(Cc2cccnc2)C3)c1 (stereo not drawn),inactive
